KB-3-1 cytotox: KB-3-1 parental cell cytotoxicity; KB-3-1 viability, CellTiter-Glo ATP luminescence, 72 h; Potency, µM (doses to about 46.1 µM), actives largely listed as cytotoxic; actives 1.4% (n = 400,000); AID 1347075; further: nearly all actives have a fitted effect of over 60% in size
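KB-3-1 cells, DMEM (no phenol red) + 10% FBS; compound by pin transfer, 72 h, 37 °C. Readout: CellTiter-Glo luminescence after 10 min. Data normalized, curve-fitted.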
ELG1 repair inh: blocks ELG1-dependent DNA repair in HEK293T cells; HEK293T ELG1-luciferase reporter, luminescence, 16 h; DNA damage induced by 5-fluorouridine; Potency, µM (doses to about 46.1 µM), most hits filed as inhibitors; actives 2.3% (n = 330,000); AID 504467; further: nearly all actives have a fitted effect of over 55% in size
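DMSO vehicle served as the neutral condition. Each well held 2,000 cells given 5-fluorouridine plus compound; after 16 hr at 37 °C/5% CO2, ONE-Glo was added and luciferase measured 30 min later.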
KB-V1 cytotox: kills drug-selected multidrug resistant KB-V1 cells. AID 1347076. Potency, µM (top dose mostly 46.1 µM), most hits filed as cytotoxic. KB-V1 MDR cells viability, CellTiter-Glo, 72 h. actives 3.4% (n = 400,000); further: nearly all actives have a fitted effect of over 60% in size
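Compound-treated KB-V1 multidrug-resistant cells, 72 h, 37 degrees C; viability by CellTiter-Glo. Fitted qHTS curves give the values.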
SW480 rerep: induces DNA re-replication in SW480 colon adenocarcinoma cells | SW480 DNA re-replication, Hoechst DNA content imaging, 48 h | Potency, µM (series often up to 46.1 µM), hits mostly activators | actives 1.8% (n = 340,000); further: nearly all actives have a fitted effect of over 55% in size
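Hoechst fluorescence of nuclei (405 nm excitation, 500-530 nm emission) measured by plate-scanning imager after 48 hr compound exposure at 37 C; re-replication scored as increased number of nuclei with elevated intensity.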
MCF10A rerep: DNA re-replication induction in MCF 10a cells. MCF 10A DNA re-replication, Hoechst nuclear intensity, 48 h. Potency, µM (titrated, usually from 46.1 µM), actives largely listed as activators. actives 2.9% (n = 350,000). AID 624296; further: nearly all actives have a fitted effect of over 50% in size
Of the large screens only hits and unclear results are named; the others gave an inactive call; ! = not confirmed by another sample. Shown are actives, neighbours in structure and some others; about 8.1% of the full set was active somewhere. The call rests on the fitted dose curve; in most records, active means well fitted curve in the direction sought with a large enough effect; inconclusive means small, poorly fitted or top-dose-only effect, or another doubt; inactive means no such curve, though single readings can be large; an effect the other way counts as inactive or inconclusive.

COc1ccc([C@H]2C[C@H](n3cc(-c4ccc(F)cc4)nn3)[C@@H](O)CN2C(=O)C2CCCCC2)cc1	none (no result: ELG1 repair inh, SW480 rerep, MCF10A rerep)
CCN1CCN(c2ccc(S(=O)(=O)N3CCOCC3)cc2NC(=O)/C=C/c2ccc(OC)cc2OC)CC1	SW480 rerep inconclusive
c1ccc(-c2cn3c4c(sc3n2)CCCC4)cc1	KB-3-1 cytotox inconclusive, ELG1 repair inh inconclusive, KB-V1 cytotox inconclusive, SW480 rerep inconclusive, MCF10A rerep 20.6µM!
COc1cc(C(C(=O)NCc2ccccc2)N(Cc2ccco2)C(=O)c2cnccn2)cc(OC)c1OC (configuration not stated)	ELG1 repair inh inconclusive, KB-V1 cytotox inconclusive
Cc1c(O)ccc2c3c(c(=O)oc12)CCC(C)C3 (configuration not stated)	KB-V1 cytotox inconclusive
COc1ccc(Cc2nnc(SCC(=O)NC(C)c3ccccc3)o2)cc1 (configuration not stated)	KB-V1 cytotox 21µM
O=C1c2c(-c3ccc(Br)cc3)noc2CCN1Cc1cn(Cc2ccccc2)nn1	KB-V1 cytotox inconclusive (no result: ELG1 repair inh, SW480 rerep, MCF10A rerep)
Cc1ccccc1CN1CCN(C(=O)[C@H]2O[C@@H](n3cnc4c(N)ncnc43)[C@H](O)[C@@H]2O)CC1	none (no result: ELG1 repair inh, SW480 rerep, MCF10A rerep)
CC(C)c1c(C(=O)N/N=C/c2ccc3c(c2)OCO3)nnn1-c1nonc1N	none
COc1ccc(-c2nc3ccc(C)cn3c2Cc2ccsc2)cc1OC	KB-V1 cytotox 23µM (no result: ELG1 repair inh, SW480 rerep, MCF10A rerep)
Cc1ccc(S(=O)(=O)CC(=O)Nc2ccccn2)cc1	none
O=C(Nc1ccc(Nc2ccccc2)cc1)c1ccc(Cl)c([N+](=O)[O-])c1	none
COc1ccc(S(=O)(=O)N2CCc3ccccc32)cc1C(=O)Nc1ccc(NC(C)=O)cc1	SW480 rerep inconclusive, MCF10A rerep 23.1µM
COC(=O)c1cc(C(=O)N2CCN(c3ncccn3)CC2)cc([N+](=O)[O-])c1	KB-V1 cytotox inconclusive
COc1ccc2cc3cc(C(=O)NCc4cccs4)oc3nc2c1	KB-3-1 cytotox 4.6µM, KB-V1 cytotox inconclusive, MCF10A rerep inconclusive
Cc1cnc(NS(=O)(=O)c2ccccc2)c(Br)c1	none
COc1ccc(C)cc1S(=O)(=O)N1CCC(C(=O)NC2CCCC2)CC1	none (no result: KB-3-1 cytotox, KB-V1 cytotox)
CS/C(=N\S(=O)(=O)c1cccs1)Nc1ccc(Cl)cc1	none
COc1ccc(C=O)cc1COc1ccc2c(c1)OCO2	KB-3-1 cytotox inconclusive, KB-V1 cytotox inconclusive, SW480 rerep 3.7µM, MCF10A rerep inconclusive
C=CCNC(=S)NNC(=O)c1ccc(OCC(C)C)cc1	SW480 rerep 18µM
COC(=O)c1ccc2nc(-c3ccc(Cl)cc3)c(Cc3ccsc3)n2c1	KB-3-1 cytotox inconclusive, KB-V1 cytotox 21µM (no result: ELG1 repair inh, SW480 rerep, MCF10A rerep)
CCN1CCN(c2c(S(=O)(=O)c3ccc(C)c(C)c3)cnc3ccc(F)cc23)CC1	KB-V1 cytotox inconclusive, SW480 rerep inconclusive
COc1cccc(-n2c(-c3ccccc3F)nc3c(cnn3-c3ccc(C)cc3)c2=O)c1	KB-3-1 cytotox 16µM (no result: ELG1 repair inh, SW480 rerep, MCF10A rerep)
Cc1nc2c(-c3ccccc3)c(C)nn2c(C)c1CC(=O)O	MCF10A rerep 15µM
O=C(Nc1ccc(N=Nc2ccccc2)c(NC(=O)C2CCCO2)c1)C1CCCO1 (configuration not stated)	ELG1 repair inh 9.2µM, KB-V1 cytotox inconclusive, MCF10A rerep inconclusive
C=CCN1C(=O)S/C(=C\c2ccc3c(c2)n(C)c(=O)n3C)C1=O	ELG1 repair inh inconclusive, KB-V1 cytotox 18µM
CCOc1ccccc1NC(=O)c1ccccc1N(C)S(=O)(=O)c1ccc(C)cc1	KB-3-1 cytotox inconclusive, KB-V1 cytotox 12µM (no result: ELG1 repair inh)
c1nc(NCCN2CCOCC2)c2c3c(sc2n1)CCCCC3	none
COC(=O)c1c(N2C(=O)[C@H]3[C@@H](C2=O)[C@]2(C(=O)Nc4ccc(C)cc42)N2CCC[C@@H]32)sc(C)c1C	ELG1 repair inh 8.2µM (no result: KB-3-1 cytotox, KB-V1 cytotox, SW480 rerep, MCF10A rerep)
COc1ccc(C(=O)Nc2sc3c(c2C(=O)NCc2ccco2)CCCC3)cc1OC	ELG1 repair inh 16µM
CCOc1ccccc1NCc1nnc2n1CCCCC2	KB-V1 cytotox inconclusive (no result: ELG1 repair inh, SW480 rerep, MCF10A rerep)
Cc1ccc(-c2cc(-c3ccc(F)cc3)c(C#N)c(N)n2)o1	SW480 rerep 21µM, MCF10A rerep 4.1µM
Cc1cccc(NC(=O)/C=C/c2ccc(Cl)cc2)n1	ELG1 repair inh inconclusive, KB-V1 cytotox 16µM (no result: SW480 rerep)
Cc1cc(C)cc(CC2CC(=O)N(c3ccc([N+](=O)[O-])cc3)C2=O)c1 (configuration not stated)	none
CC(=O)Nc1ccc(/C=C2\Sc3ccccc3C2=O)cc1	none
O=C1NC[C@H](c2ccccc2)OC(=O)[C@@H](Cc2ccc(F)cc2)CC/C=C/C[C@H]1CC(=O)N(CCO)Cc1ccccc1	KB-3-1 cytotox inconclusive, ELG1 repair inh 5.2µM, KB-V1 cytotox inconclusive, SW480 rerep inconclusive, MCF10A rerep inconclusive
C/C(=C\c1ccccc1)CN1CCN(C)CC1	none
COC(=O)c1cc2c([nH]c1=O)CC(c1ccccc1)CC2=O (configuration not stated)	KB-V1 cytotox inconclusive (no result: ELG1 repair inh, SW480 rerep, MCF10A rerep)
O=C(c1ccco1)N1CCN(C(=O)c2ccc(CS(=O)c3ccc(Cl)cc3)o2)CC1 (configuration not stated)	none
O=C(O)c1cccc(Nc2c3ccccc3nc3ccccc23)c1	none
OC(CNCc1ccc(-c2ccccc2)cc1)c1ccccc1 (configuration not stated)	KB-3-1 cytotox inconclusive, KB-V1 cytotox inconclusive, SW480 rerep 18µM, MCF10A rerep 18µM
CCN1C(=O)[C@H]2[C@H]3CN=C(SCc4ccc(Cl)cc4)N3[C@@](C)(C(=O)OC)[C@H]2C1=O	none
CCn1ncc(/C=C/C(=O)Nc2c(C)nn(Cc3ccc(Cl)cc3Cl)c2C)c1C	SW480 rerep 10µM
Cc1ccc(-c2nnc(NC(=O)CCS(=O)(=O)c3ccc(F)cc3)o2)c(C)c1	MCF10A rerep 8.2µM
Cc1cc(/C=C/C#N)cc(C)c1Nc1nc(Nc2ccc3n[nH]nc3c2)c2[nH]cnc2n1	none (no result: ELG1 repair inh, SW480 rerep, MCF10A rerep)
C=CC(=O)Nc1cccc(N(C)c2ccnc(Nc3ccc(N4CCN(C)CC4)cc3)n2)c1	KB-3-1 cytotox inconclusive, SW480 rerep inconclusive, MCF10A rerep 14.6µM (no result: ELG1 repair inh)
CC(=O)N1c2ccc(S(=O)(=O)NCC3CCC(C(=O)Nc4cc(C)ccn4)CC3)cc2CC1C (configuration not stated)	KB-3-1 cytotox 23µM, SW480 rerep inconclusive
O=S(=O)(NCCc1nnc2ccc(SCc3cccc(Cl)c3)nn12)c1ccccc1	none (no result: ELG1 repair inh, SW480 rerep, MCF10A rerep)
Fc1cccc(-c2cc3nc4c(c(N5CCOCC5)n3n2)CCCC4)c1	ELG1 repair inh inconclusive, KB-V1 cytotox 26µM
Cc1ccc(S(=O)(=O)C(CNC(=O)c2ccc(C(F)(F)F)cc2)c2ccco2)cc1 (configuration not stated)	none (no result: ELG1 repair inh, SW480 rerep, MCF10A rerep)
CCOC(=O)N1CCN(C(=O)c2[nH]c(C(F)(F)F)nc2-c2ccccc2)CC1	KB-3-1 cytotox inconclusive (no result: ELG1 repair inh, SW480 rerep, MCF10A rerep)

Screening data from PubChem.
